From PubChem BioAssay (EPA / NIEHS)
Activity calls are given as the source filed them. The calls were made as follows: active = hit-call score of the fitted dose curve at least 0.9, where 1 is the maximum; inactive = score below 0.9.

biological target: Hepatocyte nuclear factor 6 (Homo sapiens) (UniProt Q9UBC0); experiment: ATG_HNF6_CIS: Attagene CIS-FACTORIAL HepG2 Assay for human Hepatocyte Nuclear Factor 6 (HNF6) (AID 2282952); details: HepG2 Attagene cis-factorial HNF6 reporter transcription; actives raise or lower the signal
Sequence (Q9UBC0 whole entry, looked up): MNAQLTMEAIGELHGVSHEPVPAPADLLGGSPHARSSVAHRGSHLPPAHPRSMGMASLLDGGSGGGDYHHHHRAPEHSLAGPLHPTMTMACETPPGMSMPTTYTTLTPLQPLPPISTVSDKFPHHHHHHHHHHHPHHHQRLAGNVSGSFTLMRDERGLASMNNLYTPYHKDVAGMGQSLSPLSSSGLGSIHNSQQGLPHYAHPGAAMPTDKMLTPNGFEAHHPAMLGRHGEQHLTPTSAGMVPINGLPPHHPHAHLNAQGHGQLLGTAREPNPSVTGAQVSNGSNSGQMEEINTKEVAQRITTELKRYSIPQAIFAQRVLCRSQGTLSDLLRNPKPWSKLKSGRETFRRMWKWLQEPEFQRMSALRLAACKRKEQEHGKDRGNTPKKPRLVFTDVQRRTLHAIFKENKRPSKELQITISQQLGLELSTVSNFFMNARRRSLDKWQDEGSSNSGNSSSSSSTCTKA
Procedure: ATG_CIS is a cell-based, multiplexed-readout assay that uses HepG2, a human liver cell line, with measurements taken at 24 hours after chemical dosing in a 24-well plate.ATG_HNF6_CIS is one of 52 assay component(s) measured or calculated from the ATG_CIS assay. It is designed to make measurements of mRNA induction, a form of inducible reporter, as detected with fluorescence intensity signals by Reverse transcription polymerase chain reaction (RT-PCR) and Capillary electrophoresis technology.Data from the assay component ATG_HNF6_CIS was analyzed into 1 assay endpoint. This assay endpoint, ATG_HNF6_CIS, was analyzed with bidirectional fitting relative to DMSO as the negative control and baseline of activity. Using a type of inducible reporter, measures of mRNA for gain or loss-of-signal activity can be used to understand the reporter gene at the transcription factor-level as they relate to the gene ONECUT1. Furthermore, this assay endpoint can be referred to as a primary readout, because this assay has produced multiple assay endpoints where this one serves a reporter gene function. To generalize the intended target to other relatable targets, this assay endpoint is annotated to the dna binding intended target family, where the subfamily is homeobox protein.
Human liver HepG2 cells are transiently transfected with multiple reporter transcription units (MRTUs) in 6-well plates using FuGene 6 reagent (Roche; 3 ml FuGene/1 mg DNA). The MRTU constructs are regulated by a cis-regulating element (promoter). […] A major difference between the CIS and TRANS system is that in CIS activities of endogenous TFs are measured, whereas the TRANS assay evaluates changes in activities of exogenous, chimeric NR-Gal4 proteins. […] At the end of 24 hour incubation, total RNA was isolated using TriZol reagent (Invitrogen). The isolated RNA is then reverse-transcribed using oligo(dT) primer and Mo-MLV reverse transcriptase (Invitrogen) with DNAse I (Ambion) treatment for 30 min. The one-tenth of the produced cDNA was amplified by PCR using Taq DNA polymerase (Invitrogen) and two reporter sequence-specific primers. The PCR products were fluorescently labeled by primer extension with 6-arboxyfluorescein (6-FAM) 5'-labeled reporter sequence-specific primer (2 min at 95 C, 20 s at 68 C and 10 min at 72 C) and these products were digested with 5U of HpaI (New England Biolabs) for 2h at 37 C. The fragments were purified using Qiaquick PCR columns (Qiagen), analyzed on an ABI 3130xL genetic analyzer (Applied Biosystems) with peak positions identified by using a set of X-rhodamine (ROX)-labeled MapMarker1000 molecular weight standards (BioVentures). The raw capillary electrophoresis data was processed using Attagraph software (Attagene).

With `N#[N+]c1ccc2c(S(=O)(=O)[O-])cccc2c1O` as the molecule, how does the outcome read?
Its outcome is “inactive”.

With `CCCCC(CC)COCC1CO1` (stereo not given) as the molecule, how does the outcome read?
The outcome was “inactive”.

With `CC(C)(C)C(=O)CCc1ccc(Cl)cc1` as the molecule, how does the outcome read?
Its outcome is “inactive”.

With `CCN(Cc1cccc(S(=O)(=O)O)c1)c1ccc(C(=C2C=CC(=[N+](CC)Cc3cccc(S(=O)(=O)[O-])c3)C=C2)c2ccccc2)cc1` as the molecule, how does the outcome read?
The outcome was “inactive”.

With `C=CC(=O)OCCC(=O)O` as the molecule, how does the outcome read?
The outcome was “inactive”.

With `Nc1cccc(C(F)(F)F)c1` as the molecule, how does the outcome read?
The outcome was “inactive”.

With `CCCCCCCC/C=C\CCCCCCCC(=O)OCCO` as the molecule, how does the outcome read?
Its outcome is “inactive”.

Which outcome does the source give for `CC(=O)OCC(=O)[C@@]12N=C(C)O[C@@H]1C[C@H]1[C@@H]3CCC4=CC(=O)C=C[C@]4(C)[C@H]3[C@@H](O)C[C@@]12C` here?
Its outcome is “inactive”.

With `C[Si](C)(CCCN)O[Si](C)(C)CCCN` as the molecule, how does the outcome read?
The outcome was “inactive”.

`CCO[Si](C)(OCC)OCC` was tested. Which outcome did it give?
Its outcome is “inactive”.

How did the outcome turn out when `CNC(=S)NN` was run?
Its outcome is “inactive”.

Which outcome does the source give for `O=C(Nc1cccc(C(F)(F)F)c1)c1cc(Br)cc(Br)c1O` here?
The outcome was “inactive”.

Which outcome does the source give for `[Cl][Bi]([Cl])([c]1ccccc1)([c]1ccccc1)[c]1ccccc1` here?
The outcome was “inactive”.

With `O=c1c2ccccc2nnn1CCl` as the molecule, how does the outcome read?
The outcome was “inactive”.

`CCCCCCOc1cc(C)c(O)c(C)c1C` was tested. Which outcome did it give?
Its outcome is “inactive”.

`O=S(=O)(O)c1ccccc1C=Cc1ccc(-c2ccc(C=Cc3ccccc3S(=O)(=O)O)cc2)cc1` was tested. Which outcome did it give?
The outcome was “inactive”.

For `OC1CCCCCCCCCCC1`, which outcome is on record?
The outcome was “inactive”.

`CCCCOCCOC(=O)COc1nc(Cl)c(Cl)cc1Cl` was tested. Which outcome did it give?
The outcome was “inactive”.

For `O=C1CC2CC1C1CCCC21` (stereo not given), which outcome is on record?
The outcome was “inactive”.

`CCOC(=O)N1CCC(=C2c3ccc(Cl)cc3CCc3cccnc32)CC1` was tested. Which outcome did it give?
The outcome was “inactive”.

Which outcome does the source give for `COc1ccc(-c2coc3cc(O)ccc3c2=O)cc1` here?
Its outcome is “inactive”.

How did the outcome turn out when `O=C1CCCCCCCCCCC(=O)OCCO1` was run?
The outcome was “inactive”.

With `O=S1(=O)OC(c2ccc(O)cc2)(c2ccc(O)cc2)c2ccccc21` as the molecule, how does the outcome read?
Its outcome is “inactive”.

Which outcome does the source give for `O=C1CCCC1` here?
The outcome was “inactive”.

How did the outcome turn out when `C=CC(=O)OCCOC(=O)C=C` was run?
Its outcome is “inactive”.

With `CCOC(=O)[C@H](C)O` as the molecule, how does the outcome read?
Its outcome is “inactive”.

Which outcome does the source give for `CC1(C)O[C@@H]2C[C@H]3[C@@H]4C[C@H](F)C5=CC(=O)CC[C@]5(C)[C@H]4[C@@H](O)C[C@]3(C)[C@]2(C(=O)CO)O1` here?
The outcome was “inactive”.

With `O=C(Nc1ccccc1)c1ccccc1O` as the molecule, how does the outcome read?
Its outcome is “inactive”.

`CCCCCCCOC(=O)CCC` was tested. Which outcome did it give?
Its outcome is “inactive”.

With `CO[Si](OC)(OC)c1ccccc1` as the molecule, how does the outcome read?
Its outcome is “inactive”.

Which outcome does the source give for `CC(C)=CCCC(C)C=O` (stereo not given) here?
Its outcome is “inactive”.

Which outcome does the source give for `Nc1ccc(-c2ccc(F)cc2)cc1` here?
Its outcome is “inactive”.

For `CC1=CC[C@H](C(C)C)C=C1`, which outcome is on record?
The outcome was “inactive”.

For `COC(=O)C1=C(C)NC(C)=C(C(=O)OCC(C)C)C1c1ccccc1[N+](=O)[O-]` (stereo not given), which outcome is on record?
Its outcome is “inactive”.

How did the outcome turn out when `OC1OCCOC1O` (stereo not given) was run?
The outcome was “inactive”.

`CCCC(=O)OCc1ccccc1` was tested. Which outcome did it give?
The outcome was “inactive”.

For `CC(C)C(=O)C(C)C`, which outcome is on record?
Its outcome is “inactive”.

With `CCCOC(=O)CCCCC(=O)OCCC` as the molecule, how does the outcome read?
The outcome was “inactive”.

`O=C1CCCC(=O)O1` was tested. Which outcome did it give?
Its outcome is “inactive”.

With `NCCCN1CCN(CCCN)CC1` as the molecule, how does the outcome read?
Its outcome is “inactive”.
